# An excerpt weighted towards active compounds, which were near 11% of everything screened.
# ALDH1A1 block – inhibitors of human aldehyde dehydrogenase 1A1; P00352; Purified ALDH1A1, NADH fluorescence, propionaldehyde substrate; Potency, µM (titrated, usually from 75.3 µM), for the others: at the highest dose activity, negative = inhibition, usual class: inhibitors; hit rate 7.3% among 220,000; active = well fitted inhibition curve with a large enough effect, not every such curve was filed as active; inconclusive = small, poorly fitted or top-dose-only effect, or another doubt; inactive = no such curve, though single readings can be large or run the other way;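 note: potency is the fitted concentration of half-maximal effect; plate controls were no enzyme wells and a reference inhibitor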
# HPGD inh – blocks human HPGD enzyme activity; purified HPGD, NADH fluorescence kinetic, PGE2 substrate; P15428; Potency, µM, for inactives: top-dose activity change, negative = inhibition, most hits filed as inhibitors; hit rate 4.3% among 150,000; active = well fitted inhibition curve with a large enough effect, not every such curve was filed as active; inconclusive = small, poorly fitted or top-dose-only effect, or another doubt; inactive = no such curve, though single readings can be large or run the other way; note: potency is the fitted concentration of half-maximal effect; % is set by controls: 0 for no effect and ±100 for the full control effect
# Target sequence (P15428 whole entry, looked up): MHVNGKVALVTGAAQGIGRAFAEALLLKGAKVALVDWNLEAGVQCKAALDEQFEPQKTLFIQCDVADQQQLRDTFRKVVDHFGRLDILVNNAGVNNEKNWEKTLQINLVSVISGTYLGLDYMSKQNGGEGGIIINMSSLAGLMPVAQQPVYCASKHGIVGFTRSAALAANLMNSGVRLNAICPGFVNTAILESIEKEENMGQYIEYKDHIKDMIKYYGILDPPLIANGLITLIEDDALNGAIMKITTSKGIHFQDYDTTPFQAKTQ
#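 NADH formation kinetics: reaction with 30 uM PGE2 and 1 mM NAD+ (final), 20 nM enzyme, Tris-HCl pH 8 with Tween 20, after 15 min compound preincubation at room temperature. Fluorescence change, last versus first of five reads.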
# CBFb RUNX1 block – blocks binding between human CBF-beta and RUNX1; Q01196+Q13951; AlphaScreen CBFb-His/RUNX1-biotin binding, biochemical; Potency, µM (series often up to 59.8 µM), for inactives: top-dose activity, negative = inhibition, usual class: inhibitors; 230,000 tested, under 10 active; note: % of control where 0% means no effect
#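 Compounds were screened at multiple concentrations against a preformed CBF-beta(His)/RUNX1(biotin) complex (30 nM of each) for 15 min at room temperature, followed by 90 min with nickel and streptavidin beads and AlphaScreen reading.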
# HTT cytoprotect – protects HTT-Q103 PC12 cells, measured by ATP; PC12 HTT-Q103 induced, cytoprotection, ATP luminescence, 40 h; Potency, µM (highest dose often 56.4 µM), inactives show cytoprotection (ATP increase), hits mostly activators; hit rate 0.14% among 230,000; note: potency is the fitted concentration of half-maximal effect; % of control where 0% means no effect; nearly all actives have a fitted effect of over 45% in size
#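 PC12 cells stably carrying ecdysone-inducible Htt exon 1 (Q103)–GFP were induced with 100 nM tebufenozide (final) alongside library compounds in a dose series. Cytoprotection was scored as retained ATP by ATPlite luminescence.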
# HttQ103 aggreg – inhibitors of mutant huntingtin aggregate formation in PC12 cells. PC12 HttQ103-GFP aggregates, Acumen cytometry, 40 h. Potency, µM (top dose mostly 46.1 µM), inactives show top-dose activity change, negative = inhibition, most hits filed as inhibitors. hit rate 1.1% among 220,000. AID 1688; note: potency is the fitted concentration of half-maximal effect; % is set by controls: 0 for no effect and ±100 for the full control effect; nearly all actives have a fitted effect of over 60% in size
#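 Steps: seed 1500 PC12 HTTQ103-GFP cells/well; add tebufenozide, 100 nM final; add compound titration; add ATPLite reagent; quantify GFP aggregates by laser scanning cytometry.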
# PNC inhibitor – inhibitors of perinucleolar compartment assembly | PC3M PTB-GFP, PNC prevalence imaging, 16 h; hits give low values | activity change (PNC), negative = inhibition, % at 10 µM | hit rate 3.1% among 140,000 | AID 2417;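 active = readout at or below -70, meaning at least 70% loss of cells showing the perinucleolar compartment, a nuclear body marking cancer cells; inconclusive = readout between -30 and a set limit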;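 note: plate controls were DMSO wells for no effect and camptothecin positive control wells for full effect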
#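 Compounds are pinned in duplicate onto adhered PC3M cells stably expressing GFP-tagged PTB and incubated 16 h at 37 C. Cells are then fixed, nuclei stained with Hoechst, and PNC-positive cells counted.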
# * = called active by the depositor; ? = inconclusive; . = not tested or not shown; [ ] = another dose, or the depositor's remark. Unless noted, calls come from the whole dose curve; as a rule, active = well fitted curve in the direction sought with a large enough effect; inconclusive = small, poorly fitted or top-dose-only effect, or another doubt; inactive = no such curve, though single readings can be large; an effect the other way counts as inactive or inconclusive.
SMILES,ALDH1A1 block,HPGD inh,CBFb RUNX1 block,HTT cytoprotect,HttQ103 aggreg,PNC inhibitor
C(/CCc1ccccc1)=N\n1cnnc1,8%,-6%,-1%,5%[10 µM],0%,-100*
O=C(NCc1ccc2c(c1)OCO2)C1COc2ccccc2O1 (centres undefined),0%,4.5µM*,-1%,29%[10 µM],3%,-2
CN(C)CCNC(=O)c1ccc(Cc2nc3ccccc3[nH]2)cc1,-3%,3%,.,.,.,.
NC(=O)N1c2ccccc2C=Cc2ccccc21,-2%,-4%,-13%,?,-4%,?
Oc1ccc(Nc2nnc(-c3ccc(O)cc3)c3ccccc23)cc1,5%,.,1%,9%[10 µM],-6%,.
COc1ccc(N2CCC(CNC(=S)Nc3cccc(C)c3)C2)cc1 (centres undefined),25µM*,-9%,?,36%[10 µM],-3%,-3
Cc1ccccc1-c1cc(Nc2ccc(F)cc2)ncn1,-5%,14µM*,.,-23%,.,.
CC(C)Nc1nnc(SCC(=O)c2c(N)n(Cc3ccccc3)c(=O)n(C)c2=O)s1,-2%,-18%,-4%,-17%,0.11µM*,?
O=C(Nc1ccc2ccccc2c1)[C@H]1C[C@@H]1[C@H](NP(=O)(c1ccccc1)c1ccccc1)c1ccccc1,-2%,-14%,6%,-4%,.,.
COC(=O)C1OC(=O)C2OC23[C@]2(C)C(OC(C)=O)CC4C(C)(C)C(=O)CC[C@]4(C)C2CC[C@@]13C (some centres undefined),-3%,-7%,.,.,.,.
CC(=O)N1Cc2ccccc2C(C)CC12CCCC2 (centres undefined),1%,-4%,-5%,-4%[1.9 µM],5%,-15
O=C1NC(=S)N/C1=C/c1cc([N+](=O)[O-])ccc1O,5µM*,?,-3%,-7%[10 µM],1%,31
CCOC(=O)N/N=C/c1c(F)c(F)c(F)c(F)c1F,-13%,-2%,14%,.,-4%,-1
Nc1ccc2c(c1)C(=O)N(CC1CCCO1)C2=O (centres undefined),8.9µM*,-5%,5%,-13%[10 µM],-7%,27
Cc1ccc(C(=O)CSc2nnc(-c3ccco3)n2Cc2ccccc2)cc1,0%,-20%,1%,-9%,-17%,-17
S=C(NCCc1ccccc1)Nc1ccccn1,3.2µM*,-5%,-5%,7%[10 µM],8%,11
NNC(=O)c1ccc2[nH]c3c(c2c1)CCCC3,18µM*,.,-18%,-50%,-1%,.
O=C1NCCN1c1ncc([N+](=O)[O-])s1,0%[20.9 µM],-24%,-5%[21.7 µM],0.089µM*,2%[20.6 µM],.
O=C(CSc1ccccc1)Nc1ccc(S(=O)(=O)NCC2CCCO2)cc1 (centres undefined),22µM*,?,3%,13%,-1%,?
CCCc1cc2c(n1Cc1ccc(OC)cc1)C(C)C1CN(C(=O)c3ccccc3)C(C)(C(=O)OC)C21 (centres undefined),?,-12%,1%,6%,.,.
CCCc1nn(C)c2c(=O)[nH]c(-c3ccccc3OCC)nc12,?,?,-1%,.,-7%,-9
COCCCNC(=O)c1c[nH]c2ccc(S(=O)(=O)N3CCC4(CC3)OCCO4)cc2c1=O,?,.,-13%,-27%,12%,.
O=c1c2oc3nc4c(cc3c2ncn1CCCc1ccccc1)CCCC4,4µM*,.,-1%,35%[10 µM],3%[9.22 µM],.
COc1ccccc1NS(=O)(=O)c1cc(NC(=O)c2ccncc2)ccc1N1CCCC1,11µM*,.,?,1%,?,.
O=C(N=C1c2ccccc2CN1c1ccc(F)c(F)c1)c1cccnc1,14µM*,.,-22%,-25%,5%,.
SMILES,ALDH1A1 block,HPGD inh,CBFb RUNX1 block,HTT cytoprotect,HttQ103 aggreg,PNC inhibitor
O=C(O)CC1S/C(=N/N=C/c2ccc(-c3ccc(Cl)cc3[N+](=O)[O-])o2)NC1=O (centres undefined),22µM*,8.9µM*,-19%,-12%,7%,-28
COC(=O)C1CCN(C(=O)/C=C/c2ccc(OC)cc2)CC1,?,-20%,10%,-18%,4%,46
COc1cccc(N2CCN(CC(=O)Nc3ccc(SC(F)F)cc3)CC2)c1,-5%,.,-11%,10%[10 µM],-16%,-29
CCn1c(SCc2nc3sc(C(=O)O)c(C)c3c(=O)[nH]2)nnc1-c1ccc(Cl)cc1,14µM*,.,-7%,-27%,?,.
COc1ccc(C(=O)NC(=S)Nc2ccc([N+](=O)[O-])cc2C)cc1OC,14µM*,-12%,5%,5%[10 µM],-11%,33
Cc1ccccc1C(=O)NNc1ccc([N+](=O)[O-])cc1,?,-10%,1%,15%,-9%,1
CC(=O)[C@]1(O)Cc2c(O)c3c(c(O)c2[C@@H](O[C@H]2C[C@H](N)[C@H](O)[C@H](C)O2)C1)C(=O)c1c(O)cccc1C3=O,-4%,-3%,-22%,-35%,0.63µM*,.
Cn1ccnc1SCC(=O)Nc1ccccc1,-4%,-9%,14%,8%[10 µM],9%,-26
O=C1N(Cc2cccc(Cl)c2)C[C@@H]2C[C@@H](c3cccn3-c3cccnc3)N3CCC[C@@]123,7.1µM*,.,-26%,15%[10 µM],3%[9.22 µM],.
Cc1ccc(C)c(C2=NNC(=NCc3ccccc3)SC2)c1,18µM*,.,?,12%,-20%,.
N=C(c1ccc2ccccc2c1)c1ccccc1Cc1ccccc1,3%[13.5 µM],-11%,.,3%[10 µM],.,.
COc1ccc(-n2c(N3CCN(C)CC3)nc3sc4c(c3c2=O)CCCCC4)cc1,2.8µM*,?,0%,5%,4%,-16
COC(=O)Nc1ccc(S(=O)(=O)N2CCCCCC2)cc1,2%,-19%,4%,-9%[10 µM],-20%,99
Clc1ccc(C2=Nc3cc(Cl)ccc3OC2)cc1,5%,.,14%,9%,14%,.
O=C(CSc1nnc(Cc2ccccc2)o1)N1CCc2ccccc21,9%,2%,5%,7%,11%,22
CCOc1ccc(OCc2ccc(C(=O)N3CCCC(C)C3)cc2)cc1 (centres undefined),?,.,6%,.,?,.
COc1ccccc1COn1c(=O)c(-c2ccco2)[n+]([O-])c2ccccc21,22µM*,.,1%,-9%,-15%,.
COc1ccc(C(=O)NC(=S)Nc2ccc(Cc3ccncc3)cc2)cc1,14µM*,.,?,-26%,-17%,.
N#C/C(=C\c1ccc(O)cc1)C(=O)N1CCCC1,?,.,15%,2%[10 µM],-5%[9.22 µM],.

# Compound activity deposited in PubChem BioAssay by National Center for Advancing Translational Sciences (NCATS).
